# Most compounds without a hit are left out; they make up all but 21% or so of the library.
# AMA1 RON2 block – AMA1-RON2 (P. falciparum) interaction inhibition; AlphaScreen AMA1-biotinylated RON2 peptide binding; Potency, µM (top dose mostly 58.2 µM), without a hit: at the top dose activity change, negative = inhibition, actives largely listed as inhibitors; 360,000 tested, 0.2% active;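 note: potency is the fitted concentration of half-maximal effect; 0% = vehicle wells and -100% = peptide control; nearly all actives have a fitted effect of over 45% in size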
#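 AMA1 (3D7) with his tag at 25 nM final met compounds first, then biotinylated RON2 peptide at 25 nM; detection used donor plus acceptor beads, 10 µg/mL apiece, read by AlphaScreen after 30 min at room temperature.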
# Pf growth 96h – P. falciparum growth inhibition at 96 hour, primary screen for plastid delayed-death inhibitors; P. falciparum luciferase reporter growth, 96 h; Potency, µM (top dose mostly 28.7 µM), inactives show top-dose activity change, negative = inhibition, hits mostly inhibitors; 320,000 tested, 6.9% active; AID 504834; note: potency is the fitted concentration of half-maximal effect; % is set by controls: 0 for no effect and ±100 for the full control effect
#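 P. falciparum expressing integrated firefly luciferase grown in erythrocytes (2% hematocrit, 0.05% parasitemia final) with compounds for 96 hours at 37 C, 5% CO2. Growth inhibition read as loss of luminescence after adding luciferase detection reagent.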
# HCV inhibitor – inhibitors of hepatitis C virus infection; Huh7.5.1 HCVcc-Cre infection, luciferase reporter, 44 h; Potency, µM (series often up to 41.8 µM), for inactives: at the highest dose activity change, negative = inhibition, hits mostly inhibitors; 340,000 tested, 3.4% active; AID 651820; note: potency is the fitted concentration of half-maximal effect; % is set by controls: 0 for no effect and ±100 for the full control effect
#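 Compounds are dispensed onto cells plated 4 h earlier at 1,000 per well, with HCVcc-Cre virus (about 0.5 moi) added next. Following 44 h of culture, luminescent signal is measured for 15 sec after 15 min with substrate at room temperature.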
# Shiga toxin inh – Shiga toxin inhibition. Vero cells, Shiga toxin protein synthesis inhibition reporter. inhibition, % at 38.7 µM. 290,000 tested, 9.2% active; in the data active = inhibition mostly above about 28%, no sharp cut-off; inactive = mostly below about 43%; note: 0% is about no effect
# Pf growth 48h – inhibits P. falciparum growth in the first generation, 48 h; Potency, µM (top dose mostly 28.7 µM), for the others: at the highest dose activity change, negative = inhibition, actives largely listed as inhibitors; 310,000 tested, 5.9% active; P. falciparum luciferase growth in erythrocytes, 48 h; AID 504832; note: potency is the fitted concentration of half-maximal effect; % is set by controls: 0 for no effect and ±100 for the full control effect
#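 Growth was read as firefly luciferase luminescence after a 48 h, 37 C, 5% CO2 exposure of compounds to reporter-bearing P. falciparum cultures (0.1% parasitemia, 2% hematocrit final) in Albumax-supplemented RPMI 1640.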
# CHX counter – counter-screen for Shiga toxin inhibitors: cycloheximide protein synthesis inhibition. cell reporter, cycloheximide protein synthesis inhibition counterscreen. max response, %. 300,000 tested, 12% active; in the data active = max response mostly above about 13%, no sharp cut-off; inactive = mostly below about 14%; note: read at 38.3 µM for the half of the compounds with a filed dose; 0% is about no effect
# * = called active by the depositor; ? = inconclusive; · = no result shown; [ ] = remark or other dose. Unless noted, calls come from the whole dose curve; as a rule, active = well fitted curve in the direction sought with a large enough effect; inconclusive = small, poorly fitted or top-dose-only effect, or another doubt; inactive = no such curve, though single readings can be large; an effect the other way counts as inactive or inconclusive.
SMILES,AMA1 RON2 block,Pf growth 96h,HCV inhibitor,Shiga toxin inh,Pf growth 48h,CHX counter
O=C(O)COc1ccc(NC(=O)c2ccc3c(c2)C(=O)N(C2CCCCC2)C3=O)cc1,-19%,-17%,-4%,-14,?,2
CCOC(=O)C1(CCc2ccccc2)CCN(Cc2ccc(OC)cc2)CC1,-9%,?,19%,-10,?,-1
CC[C@H](C)[C@H](NC(=O)[C@H](CC(=O)O)NC(=O)[C@H](CC(C)C)NC(=O)[C@H](Cc1cnc[nH]1)NC(=O)[C@H](C)NC(=O)[C@H](Cc1ccccc1)NC(=O)[C@H](Cc1ccc(O)cc1)NC(=O)[C@@H](NC(=O)[C@H](C)NC(=O)[C@H](CCC(=O)O)NC(=O)[C@H](CCCCN)NC(=O)[C@H](CC(=O)O)NC(=O)[C@H](CCSC)NC(=O)[C@H](CC(C)C)NC(C)=O)C(C)C)C(=O)N[C@H](C(=O)N[C@@H](Cc1c[nH]c2ccccc12)C(=O)O)[C@@H](C)CC,·,·,·,-7,·,-5
O=C(COc1ccccc1Cl)Nc1ccc(NC(=O)c2ccco2)cc1,3%,6%,-15%,-4,-26%,-3
NC(CCc1ccccc1)c1csc(NC(=O)Nc2cccc(C(F)(F)F)c2)n1 (stereo not drawn),84%,·,·,·,·,·
Cc1ccc(S(=O)(=O)N(C)c2ccccc2C(=O)N2CCCC2)cc1,0%,?,8%,-6,-15%,4
Cc1cc(-n2c(C)cc(C(=O)COc3cc(F)ccc3[N+](=O)[O-])c2C)no1,-5%,?,?,·,9.3µM*,·
C=C(C1=CCN(S(=O)(=O)C(C)(C)C)[C@@H]1CCO)c1ccccc1,6%,·,2%,·,·,·
NC(=S)N/N=C/c1ccc2cccc(OCc3ccccc3)c2n1,58%,?,11µM*,-25,15µM*,5
Cc1ccc(NC(=O)c2ccc(NS(=O)(=O)c3ccc4[nH]c(=O)[nH]c4c3)cc2)nc1,-16%,19%,?,·,9%,·
COc1cc([N+](=O)[O-])c2nc(C)ccc2c1[N+](=O)[O-],-1%,·,6.3µM*,·,·,·
O=S(=O)(c1ccccc1Br)N(CC(O)COCc1ccccc1)C1CC1 (stereo not drawn),15%,·,-21%,·,·,·
Cc1cnc(NC(=O)c2cccc(S(=O)(=O)N3CC(C)OC(C)C3)c2)s1 (stereo not drawn),77%,13µM*,11µM*,11,?,11
Cc1ccc(N)c(N)c1,-1%,93%,-4%,157*,28%,51*
FC(F)Sc1ccc(-n2c(-c3ccc(Cl)cc3)c[n+]3c2CCC3)cc1,4%,?,5%,10,?,2
CN(Cc1c(C(=O)N/N=C/c2c(F)cccc2Cl)nnn1-c1nonc1N)C1CCCCC1,-3%,·,·,·,·,·
Cc1cccc(NC(=S)NC(=O)c2oc3ccccc3c2C)n1,-1%,32%,6%,56*,66%,38*
COC(=O)C1=C(c2ccc(F)cc2F)C[C@@H]2CC[C@H]1N2C(=O)NCCOc1ccc(OC)cc1,-3%,-29%,-23%,·,10µM*,·
COc1ccc(S(=O)(=O)/N=C2\C=C(Nc3ccc(O)cc3)C(=O)c3ccccc32)cc1,18µM*,18%,5.6µM*,13,0.93µM*,10
C1OCOCO1,·,-10%,·,·,-8%,·
COc1ccc(-c2n[nH]nc2C2=CC(=O)CC(C)(C)C2)cc1,-6%,·,·,·,·,·
Cn1nc(C(F)(F)F)c(CO)c1Sc1ccc(F)cc1,-17%,48%,-6%,-6,5%,-3
CCN1CCN(c2nnc(-c3ccc(F)cc3)c3ccccc23)CC1,10%,3%,2.8µM*,-14,5%,-6
COCC(C)NS(=O)(=O)c1ccc(C(=O)NCCCn2ccc3ccccc32)cc1 (stereo not drawn),-6%,4%,-12%,-17,5%,-3
Cc1cc(C)nc(N/N=C/c2ccc(N3CCOCC3)cc2)n1,58%,24%,24%,2,1%,-4
SMILES,AMA1 RON2 block,Pf growth 96h,HCV inhibitor,Shiga toxin inh,Pf growth 48h,CHX counter
O=C(N/N=C/C(Cl)=C\c1ccccc1)c1cnccn1,-21%,?,12%,132*,·,53*
N/C(=N\OCc1ccc([N+](=O)[O-])cc1)c1ccccn1,11%,354%,10%,-21,-22%,-10
C=CCN(Cc1ccc(Cl)s1)C(=O)c1cc(S(=O)(=O)N2CCOCC2)ccc1F,0%,?,9%,·,13µM*,·
O=C(c1ccccn1)N(Cc1ccco1)C1(C(=O)Nc2ccc(Br)cc2)CCCCC1,17%,·,·,·,·,·
O=C(NCc1ccco1)c1ccc(C(=O)NCc2ccco2)cc1,-3%,·,18%,·,·,·
Cc1cc(C(=O)NCc2cc(C)n(C)n2)sc1-c1ccccc1,1%,0%,4µM*,12,-7%,2
C=C[C@H]1CN2CC[C@H]1C[C@@H]2[C@@H](O)c1ccnc2ccccc12,5%,0.0041µM*,24%,·,0.033µM*,·
ONCc1ccccc1,·,·,·,1,·,4
CC1CCc2sc(C(=O)N3CCN(c4ncccn4)CC3)cc2C1 (stereo not drawn),-11%,·,34%,·,·,·
Cc1nn(-c2ccc(Cl)cc2)c2[nH]c(=O)c(CNCc3ccc4c(c3)OCO4)cc12,71%,121%,?,10,0.37µM*,10
COc1ccc(C2C3=C(CC(C)(C)CC3=O)N(C)C3=C2C(=O)CC(C)(C)C3)cc1OC,0%,13µM*,9%,10,16%,2
O=C(O)c1cccc(NC(=S)N/N=C/c2ccccc2OCc2ccc(Br)cc2)c1,17%,?,?,69,11%,16*
C[C@@H]1CN(S(=O)C(C)(C)C)[C@H](CCO)/C1=C\CCO (stereo partly drawn),1%,·,5%[8.37 µM],·,·,·
CCCOC(=O)c1ccc(-[n+]2c(-c3ccccc3)cc(-c3ccccc3)cc2-c2ccccc2)cc1,2%,1.3µM*,?,·,2.3µM*,·
O=C1N(c2ccccc2)C(c2cccnc2)N2CCCN12 (stereo not drawn),3%,100%,-17%,26,18%,11
Cc1ccccc1NC(=O)NCC1CCN(C(=O)OC(C)(C)C)CC1,-9%,?,11%,20,-19%,4
CCCCNC(=O)c1cc2nc(-c3ccc(OC)cc3)cc(C(F)(F)F)n2n1,16%,·,·,·,·,·
Oc1ccc(-c2nc3ccc4ccccc4c3c3c2CCC3)cc1O,-6%,6%,?,13,15µM*,23
CC(C)(CO)NC(=O)c1ccc2nc(Cc3cccc(Cl)c3)oc2c1,-9%,169%,-17%,26*,13%,26*
CC(C)C[C@H]1COc2cc(N3CCC[C@H]3CO)ccc2S(=O)(=O)N1,0%,·,·,·,·,·
COc1ccc(-[n+]2c(-c3ccccc3)cc(-c3ccc(C)cc3)cc2-c2ccccc2)cc1,?,145%,?,-15,0.93µM*,-9
CC(=O)NC1CC2CCCC(C1)N2Cc1ccc(C)cc1 (stereo not drawn),2%,?,10%,-3,2%,-2
Clc1cccc(/C=N\Nc2nccs2)c1,60%,109%,4%,65,·,20*
CCOc1cc2c(cc1OCC)-n1cccc1C(c1ccc(F)c(OC)c1)NC2 (stereo not drawn),-18%,-1%,-17%,-4,10µM*,-3
O=c1sc2ccccc2n1CCOc1ccccc1,5%,0%,-11%,66*,·,39*
